Source: PubChem BioAssay (several laboratories)
GLD-1 TGE inh: GLD-1-TGE RNA interaction inhibition (C. elegans) | Q17339 | purified GLD-1 + fluorescein TGE RNA, fluorescence polarization | inhibition, % at 5.96 µM | 320,000 compounds, 0.44% hits;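 active means percent inhibition above a per-plate cutoff, the plate mean of test compounds plus 3 SD, cut at about 30% in these data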;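 further: 0% = DMSO wells with GLD-1 and probe and 100% = wells lacking GLD-1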
Bcl-xL primary: Bcl-xL (human) inhibition. GST-Bcl-xL / FITC-Bim BH3 peptide fluorescence polarization. inhibition, % at 10.9 µM. 320,000 compounds, 0.7% hits. AID 2129;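 active means inhibition above the mean of all tested compounds plus 3 SD, cutoff set per campaign, cut at about 30% in these data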;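 further: 0% = DMSO wells and 100% = unlabeled Bim-BH3 peptide competitor; inhibitors lower millipolarization by displacing the labeled peptide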
Target sequence (Q07817 whole entry, looked up): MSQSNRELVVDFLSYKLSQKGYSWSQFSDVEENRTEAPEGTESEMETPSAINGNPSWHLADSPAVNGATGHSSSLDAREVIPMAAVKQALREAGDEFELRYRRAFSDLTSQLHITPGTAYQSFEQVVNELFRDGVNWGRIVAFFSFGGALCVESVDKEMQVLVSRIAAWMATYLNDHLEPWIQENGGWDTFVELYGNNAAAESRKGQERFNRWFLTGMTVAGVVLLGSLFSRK
MCL1-BIM inh: disrupts human MCL1 binding to BIM-BH3 peptide. inhibition, % at 10.9 µM. 320,000 compounds, 0.68% hits. Q07820. AID 2057. GST-MCL1 / FITC-Bim-BH3 fluorescence polarization;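 active means inhibition above the mean inhibition of all tested compounds plus 3 SD, set per campaign, cut at about 40% in these data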;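 further: 0% = DMSO wells and 100% = unlabeled Bim-BH3 peptide control; higher means more loss of mP so more displacement of Bim peptide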
Target sequence (Q07820 whole entry, looked up): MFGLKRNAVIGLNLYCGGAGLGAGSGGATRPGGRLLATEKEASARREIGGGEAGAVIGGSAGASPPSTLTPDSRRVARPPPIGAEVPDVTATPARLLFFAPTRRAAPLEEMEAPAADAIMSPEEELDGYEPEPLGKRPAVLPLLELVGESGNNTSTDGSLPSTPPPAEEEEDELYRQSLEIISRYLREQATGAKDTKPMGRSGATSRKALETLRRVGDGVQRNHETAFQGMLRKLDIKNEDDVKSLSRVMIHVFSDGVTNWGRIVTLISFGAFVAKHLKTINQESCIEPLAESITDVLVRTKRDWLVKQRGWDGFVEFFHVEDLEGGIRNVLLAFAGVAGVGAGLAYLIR
Bim-Mcl-1: inhibitors of Bim-Mcl-1 interaction, human | Q07820 | Bead-based flow cytometry, Bim peptide-Mcl-1 binding | inhibition, % at 10 µM | 190,000 compounds, 0.1% hits | AID 1009; in the data active means inhibition above about 40%;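 further: 0% = no compound tracer wells and 100% = peptide blocker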
Mcl1-Noxa inh: Mcl-1/Noxa interaction inhibition; 220,000 compounds, 1.5% hits; inhibition, % at 21.7 µM; TR-FRET Mcl-1/Noxa peptide binding, 2 h;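 active means compounds that cut the protein-peptide binding signal by more than 50% relative to plate controls in a single-dose test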;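 further: His-tagged Mcl-1 with rhodamine Noxa BH3 peptide and terbium anti-His antibody; 0% = Mcl-1 plus Noxa peptide wells and 100% = peptide-only wells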
Mcl1 Bid PPI: disrupts binding of human Mcl-1 to Bid peptide; Q07820; TR-FRET Mcl-1/Bid-Dy647 peptide binding, 1536-well; inhibition, % at 21.7 µM; 220,000 compounds, 0.97% hits; AID 1021;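 active means compounds that cut the binding signal by more than half at the single screening dose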;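 further: His-tagged Mcl-1 with europium anti-His antibody binding Bid BH3 peptide; 0% = Mcl-1 plus peptide wells and 100% = peptide-only wells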
The depositor's hits bear a star; x = no result shown. Hits are enriched below; roughly 2.3% of the tested compounds scored in any of these assays.

SMILES	GLD-1 TGE inh	Bcl-xL primary	MCL1-BIM inh	Bim-Mcl-1	Mcl1-Noxa inh	Mcl1 Bid PPI
O=C(O)CC(NC(=O)COc1ccc(Cl)cc1Cl)C(=O)O (stereo unspecified)	5	10	14	-2	20	72*
CCOC(=O)CCCNC(=O)CCNC(=O)c1ccc(OCC)cc1	-4	3	9	-1	66*	-12
COc1ccc(CCNC(=O)COc2ncnc3cc([N+](=O)[O-])ccc23)cc1	2	10	4	1	32	1
CCc1ccc(C(=O)C(C)OC(=O)c2nc3nc(C)cc(C)n3n2)cc1 (stereo unspecified)	5	-6	-14	x	x	x
COc1ccccc1-n1c(SCc2cc(=O)oc3cc(O)ccc23)nc2ccccc2c1=O	2	8	2	-1	67*	-71
O=C1C=C(c2cccc(CO)c2)C[C@@H](c2ccc(Cl)cc2)C1	0	1	3	x	x	x
CN(C)c1ccc(/C=N/NC(=O)c2ccc(NC(=O)c3ccccc3)cc2)cc1	17	32*	33	x	31	-77
C#Cc1ccc([C@H]2C=C(C(=O)O)O[C@@H](OCc3ccc(CO)cc3)C2)cc1	2	4	-1	-2	7	51*
O=C(COC(=O)Cn1cnc2ccccc21)Nc1cc2c(cc1Cl)C(=O)c1ccccc1C2=O	2	16	14	0	54*	0
COc1cccc(C(=O)NN2CC(O)=C(c3nc(C)cs3)C2=N)c1	6	-3	-3	x	-6	-34
O=C(NC1CCCCC1)c1sc(=S)n2c1[nH]c(=O)c1ccccc12	10	14	18	-1	76*	30
COC(=O)C1=CN(CC2CCCO2)C=C(C(=O)OC)C1c1ccsc1 (stereo unspecified)	6	2	5	0	0	96*
Cc1c(Cl)cccc1Nc1nc(N)nc(CSc2nc3ccccc3s2)n1	5	5	8	0	10	15
Cc1ccnc(N/C=C(\C#N)c2nc(-c3cccc(Br)c3)cs2)c1	-58	12	-19	0	61*	73*
Cn1c(SCC(=O)NNC(=O)c2ccccc2)nnc1C1CC1	2	8	8	x	x	x
Cc1csc(SCC(=O)NC(=O)NC2CCCC2)n1	-6	3	6	-2	18	-20
CCOC(=O)C1CCN(C(=O)c2ccc(Cl)c(S(=O)(=O)N3CCOCC3)c2)CC1	11	1	-7	-5	10	-11
O=C(CSc1ccccc1)Nc1ccccc1C(=O)O	7	1	0	2	39	56*
CCNc1nc(NCC)nc(C(=O)NN)n1	2	0	0	-13	75*	-18
CC(CN1CCCCC1)NC(=O)c1cccs1 (stereo unspecified)	1	5	1	x	x	x
O=C1ON=C(c2ccc(Cl)cc2)/C1=C/c1ccc(O)cc1	4	6	-1	-6	66*	-50
CCOC(=O)CSc1nc(N)c(C#N)c(-c2ccc(OCC)cc2)c1C#N	-3	-3	-2	-1	-113	-24
COc1ccc(C(=O)OCC(=O)c2ccc(F)cc2)cc1OC	5	x	x	x	x	x
CC(C)(C)c1cc(C(=O)N/N=C/c2ccc(-c3ccccc3[N+](=O)[O-])o2)n[nH]1	75*	48*	42*	x	x	x
COc1ccccc1NS(=O)(=O)c1cccc(NC(=O)C2CC(=O)N(Cc3ccccc3)C2)c1 (stereo unspecified)	6	-1	0	1	12	88*
SMILES	GLD-1 TGE inh	Bcl-xL primary	MCL1-BIM inh	Bim-Mcl-1	Mcl1-Noxa inh	Mcl1 Bid PPI
Cc1ccc(C(=O)NNC(=O)c2ccc3ncccc3c2)cc1	x	x	x	50*	-4	-9
COc1ccc2cc3c(N)nn(C(=O)Cc4ccc(Cl)cc4)c3nc2c1	0	4	5	0	25	66*
COc1cccc(C(=O)N2CCN(Cc3ccccc3C(F)(F)F)CC2)c1	7	3	5	-1	30	62*
Cc1ccc(NC(=O)c2ccc(Cl)c(N3C(=O)C=CC3=O)c2)cc1	6	13	16	-8	57*	29
CC1CCC(C(C)C)C(OC(=O)C[n+]2cc(-c3ccc(Cl)cc3)n3c2CCC3)C1 (stereo unspecified)	-8	7	8	x	36	92*
Cc1cccn2c(=O)c3cc(C(=O)NCc4ccco4)c(=N)n(C4CCCCC4)c3nc12	11	20	16	x	x	x
COc1ccc(C(=O)COC(=O)c2cccs2)cc1	4	x	x	x	x	x
O=C(O)c1[nH]c2ccccc2c1C=NCc1ccccc1Cl	-8	0	0	0	-5	89*
CC(CCC(=O)Nc1nncs1)C(=O)O (stereo unspecified)	-2	0	-3	0	33	86*
COc1ccccc1-c1nc(SCC(=O)N2CCC(C(N)=O)CC2)n[nH]1	-3	3	-3	x	x	x
CCCCC(Sc1nc(N)c(NC(=O)c2ccco2)c(=O)[nH]1)C(=O)O (stereo unspecified)	24	31*	38	x	x	x
C#CCN(Cc1ccccc1)S(=O)(=O)C=C	-5	5	11	x	x	x
O=C(CCl)Nc1nc(-c2ccco2)c(-c2ccco2)s1	-5	9	12	5	53*	-11
COc1ccc(S(=O)(=O)Nc2ccc(O)c3ccccc23)cc1	11	12	9	-10	66*	-7
O=C(CCCSc1ccccc1)Nc1nc(-c2ccccn2)cs1	0	11	19	-1	-63	-66
COc1cc(/C=N/Nc2nc3ccccc3[nH]2)cc(OC)c1O	-7	7	4	0	73*	-67
NC(=O)c1ccsc1NC(=O)CSc1nnc(NC2CC2)s1	1	x	x	x	x	x
COC(=O)CSc1nc(N)c(C#N)c(-c2ccc(O)cc2)c1C#N	5	2	4	x	39	57*
O=C1c2ccccc2S(=O)(=O)c2cc(N3CCc4ccccc4C3)ccc21	20	39*	27	x	x	x
O=c1c(O)c(-c2ccc(O)cc2O)oc2cc(O)cc(O)c12	x	x	x	3	103*	-42
Cn1c2c(c(=O)n(C)c1=O)C(NS(=O)(=O)c1ccc(Cl)cc1)(C(F)(F)F)C(=O)N2 (stereo unspecified)	6	1	2	1	53*	-107
Cc1cc(=O)[nH]c(SCC(=O)Nc2ccc(C(=O)O)cc2)n1	6	-3	-3	0	17	5
COc1ccccc1C1c2[nH]c3ccccc3c2C[C@H]2C(=O)N(C3CCN(Cc4ccccc4)CC3)CC(=O)N12 (stereo partly specified)	0	4	2	x	x	x
CN(C)c1ccc(/C=C(\C#N)C(=O)c2ccccc2)cc1	-161	-69	-149	x	21	-60
